Assay results from the supplement of paper PMC3414501.
Counter-ions that a name gives are not always drawn. Unmarked numbers belong to inactive results.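 How the source made its calls: active = HIS4 sensitivity z-score above 5 vs DMSO controls; inactive = score 5 or below.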

tested on: S. cerevisiae NKY1551 his4x/his4B, sporulating; assay: HIS4 meiotic recombination assay sensitivity score (z-score vs DMSO controls); higher = stronger inhibition of sporulation/recombination, active = hit call of the paper; conditions: stock concentration (mM, diluted 1:100): 7.6
Method: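 NIH Clinical Collection compounds were added 1:100 from stock (about 100 µM final) to S. cerevisiae. Growth: average doubling time (AvgG) over 24 h of BY4741 (wild-type) or AD1-9 (drug-efflux-pump deficient) in rich media. HIS4: the his4x/his4B heteroallelic recombination reporter strain (SK1) was sporulated 5 h with compound at 30°C, then colony density was read on -his plates after 48 h. Sensitivity score = (compound − mean of 8 DMSO controls)/SD of DMSO controls. Hit cutoffs are >2 for growth and >5 for sporulation.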

| SMILES | HIS4 meiotic recombination assay sensitivity score |
| --- | --- |
| CN1CC[C@]23CCCC[C@H]2[C@H]1Cc1ccc(O)cc13 [Levorphanol tartrate] | -1.13 |

same assay, conditions: stock concentration (mM, diluted 1:100): 7.7

| SMILES | HIS4 meiotic recombination assay sensitivity score |
| --- | --- |
| CCC(COC(=O)c1cc(OC)c(OC)c(OC)c1)(c1ccccc1)N(C)C (stereo not drawn) [Trimebutine maleate] | -1.28 |

same assay, conditions: stock concentration (mM, diluted 1:100): 8.2

| SMILES | HIS4 meiotic recombination assay sensitivity score |
| --- | --- |
| COc1ccc2c(c1)[C@]13CCCC[C@@H]1[C@H](C2)N(C)CC3 [Dextromethorphan hydrobromide] | 5.52 (active) |

same assay, conditions: stock concentration (mM, diluted 1:100): 8.6

| SMILES | HIS4 meiotic recombination assay sensitivity score |
| --- | --- |
| CCOC(=O)C1(c2ccccc2)CCN(CCC(C#N)(c2ccccc2)c2ccccc2)CC1 [Diphenoxylate] | 0.41 |

same assay, conditions: stock concentration (mM, diluted 1:100): 8.7

| SMILES | HIS4 meiotic recombination assay sensitivity score |
| --- | --- |
| CC(=O)O[C@H]1C[C@@H]2CC[C@@H]3[C@H](CC[C@@]4(C)[C@H]3C[C@H]([N+]3(C)CCCCC3)[C@@H]4OC(C)=O)[C@@]2(C)C[C@@H]1[N+]1(C)CCCCC1 [Pancuronium] | -0.44 |
| CC(NC(C)(C)C)C(=O)c1cccc(Cl)c1 (stereo not drawn) [Bupropion hydrochloride] | 1.07 |

same assay, conditions: stock concentration (mM, diluted 1:100): 10

| SMILES | HIS4 meiotic recombination assay sensitivity score |
| --- | --- |
| C#CCN(C)[C@H](C)Cc1ccccc1 [Selegiline] | 0.06 |
| CC(O)(CS(=O)(=O)c1ccc(F)cc1)C(=O)Nc1ccc(C#N)c(C(F)(F)F)c1 (stereo not drawn) [Bicalutamide] | -0.62 |
| C[C@]12CC[C@H]3[C@@H](CCC4=CC(=O)CC[C@@H]43)[C@@H]1CC[C@@H]2O [19-Nortestosterone] | 1.09 |
| CN1C(=O)COc2c(C(=O)NC3CN4CCC3CC4)cc(Cl)cc21 (stereo not drawn) [Azasetron] | 1.08 |
| CC(C)[C@]12O[C@H]1[C@@H]1O[C@]13[C@]1(O[C@H]1C[C@H]1C4=C(CC[C@@]13C)C(=O)OC4)[C@@H]2O [Triptolide] | 0.28 |
| CCCCC/C=C\C/C=C\C/C=C\C/C=C\CCCC(=O)Nc1ccc(O)cc1 | -0.8 |
| Cc1nnc2n1-c1ccc(Cl)cc1C(c1ccccc1)=NC2 [Alprazolam] | 1.57 |
| c1ccc2c3c([nH]c2c1)CNCC3 [Tryptoline] | -3.38 |
| C[C@H]1CCC[C@H](O)CCCCCc2cc(O)cc(O)c2C(=O)O1 [Zeranol] | -1.27 |
| COc1cc2c(cc1OC)[C@@]13CCN4CC5=CCO[C@H]6CC(=O)N2[C@H]1[C@H]6[C@H]5C[C@H]43 [Brucine] | 0.05 |
| NC(=O)C[S+]([O-])C(c1ccccc1)c1ccccc1 (stereo not drawn) [Modafinil] | -0.33 |
| OC1CCCCC1N1CCC(c2ccccc2)CC1 (stereo not drawn) [Vesamicol hydrochloride] | -0.31 |
| CNC(=O)Oc1ccc2c(c1)[C@]1(C)CCN(C)[C@@H]1N2C [Physostigmine] | -0.16 |
| CC(C)CC(N(C)C)C1(c2ccc(Cl)cc2)CCC1 (stereo not drawn) [Sibutramine hydrochloride] | 0.96 |
| NC1=NC(=O)C(c2ccccc2)O1 (stereo not drawn) [Pemoline] | -0.78 |
| C=C1C[C@@H]2[C@H](CC[C@]3(C)C(=O)CC[C@@H]23)[C@@]2(C)C=CC(=O)C=C12 [Exemestane] | 3.99 |
| CCN(CC)CCOC(=O)C(O)(c1ccccc1)c1ccccc1 [Benactyzine hydrochloride] | -0.53 |
| N=C(NCc1ccc(Cl)cc1)SCCCc1c[nH]cn1 [Clobenpropit] | -0.07 |
| Oc1ccc2c3c1O[C@H]1[C@@H](O)CC[C@@]4(O)[C@@H](C2)N(CC2CCC2)CC[C@]314 [Nalbuphine] | -0.56 |
| COc1ccc2[nH]cc(CCN)c2c1 [5-Methoxytryptamine] | -1.35 |

same assay, conditions: stock concentration (mM, diluted 1:100): 10.1

| SMILES | HIS4 meiotic recombination assay sensitivity score |
| --- | --- |
| NC(=O)OCCCc1ccccc1 [Phenprobamate] | 0.5 |
| C[C@]12CC[C@H](O)CC1=CC[C@@H]1[C@@H]2CC[C@@]2(C)[C@H]1CC[C@]2(C)O [Methylandrostenediol] | -1.02 |
| C[C@]12CCC(=O)C[C@@H]1CC[C@@H]1[C@@H]2CC[C@@]2(C)[C@H]1CC[C@]2(C)O [Mestanolone] | -0.62 |
| C[C@]12C/C(=C/O)C(=O)C[C@@H]1CC[C@@H]1[C@@H]2CC[C@@]2(C)[C@H]1CC[C@]2(C)O [Oxymetholone] | 8.48 (active) |
| CC(NC(C)(C)C)C(=O)c1cccc(Cl)c1 (stereo not drawn) [Amfebutamone hydrochloride] | -0.33 |

same assay, conditions: stock concentration (mM, diluted 1:100): 11.3

| SMILES | HIS4 meiotic recombination assay sensitivity score |
| --- | --- |
| CC(C)CC(N(C)C)C1(c2ccc(Cl)cc2)CCC1 (stereo not drawn) [Sibutramine] | 1.61 |

same assay, conditions: stock concentration (mM, diluted 1:100): 19.9

| SMILES | HIS4 meiotic recombination assay sensitivity score |
| --- | --- |
| Cc1ccc(-c2nc3ccc(C)cn3c2CC(=O)N(C)C)cc1 [Zolpidem tartrate] | 0.04 |
